In the supplement of paper PMC6555819:

Tests used:
Experiment in all cases: PBM binding z-score (relative to random genomic background probes); higher = stronger binding; sequences stand for … in GC…GCGATTGACAGCGTAGAATGAAGG
[1] = tested on: FXR:RXRa (NR concentration 270 nM, RXRa partner concentration 90 nM)
How it was run: (§1)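 Custom Agilent 4×180K protein-binding microarrays carried double-stranded probes, each with a 34-nt variable region. These regions held direct-repeat seeds, single-nucleotide variants, half-site ablations and random human genomic background sequences. Ligand-free nuclear receptor dimers were incubated on the arrays for 1 h, antibodies against each partner (one per run) detected binding, and scanned fluorescence was regression-normalized. Binding z-scores take the random background probes as reference.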

[2] = tested on: LXRa:RXRa (NR concentration 270 nM, RXRa partner concentration 90 nM)
How it was run: as §1

[3] = tested on: LXRa homodimer (NR concentration 270 nM)
How it was run: as §1

[4] = tested on: LXRb:RXRa (NR concentration 270 nM, RXRa partner concentration 90 nM)
How it was run: as §1

[5] = tested on: LXRb homodimer (NR concentration 270 nM)
How it was run: as §1

[6] = tested on: PPARa:RXRa (NR concentration 270 nM, RXRa partner concentration 90 nM)
How it was run: as §1

[7] = tested on: PPARg:RXRa (NR concentration 180 nM, RXRa partner concentration 90 nM)
How it was run: as §1

[8] = tested on: PPARg:RXRa 270nM:90nM, anti-RXR (NR concentration 270 nM, RXRa partner concentration 90 nM)
How it was run: as §1

[9] = tested on: PPARg:RXRa 30nM:10nM, anti-RXR (NR concentration 30 nM, RXRa partner concentration 10 nM)
How it was run: as §1

[10] = tested on: PPARg:RXRa 90nM:30nM, anti-RXR (NR concentration 90 nM, RXRa partner concentration 30 nM)
How it was run: as §1

Sequence	PBM binding z-score [1]	PBM binding z-score [2]	PBM binding z-score [3]	PBM binding z-score [4]	PBM binding z-score [5]	PBM binding z-score [6]	PBM binding z-score [7]	PBM binding z-score [8]	PBM binding z-score [9]	PBM binding z-score [10]
GCTTGGAGATCAAGGTTAAGAAAGACTAAGCTAA	0.0543	0.942	-0.403	0.686	-1.08	1.57	0.135	0.864	0.225	0.671
GCTTGTAGATCAAGATTAAGAAAGACTAAGCTAA	-0.857	-0.792	-0.561	-0.525	-0.737	-0.32	0.226	-0.333	-0.252	-0.334
AGAACGAGGGCACGCTGAGTTGATAGCTGAGTAG	0.863	0.607	-0.912	0.017	-0.95	2.18	2.08	1.87	0.18	1.06
CCGACTGGGGCACAAGGTTACCATAAGCCAGCCC	0.122	1.73	-0.433	0.74	-1.16	2.2	2.92	3.16	0.724	2.49
CCTCGGAGGACAACATGAGGTCAGAGCTGCCAGA	1.56	3.37	3.95	2.18	-0.278	2.38	0.717	0.534	-0.623	0.0899
TAGCCTAGGTGATGGGCCAGTATACCACGCGAAC	-0.85	-0.73	-0.59	-0.909	-0.955	-0.386	0.501	0.427	-0.547	-0.0568
TCATATAGGTAAACAGGTGAAAGCCCGTAAGTTA	0.95	1.13	0.0822	0.763	-0.22	2.4	2.7	3.37	3.79	3.69
TCTAGCAAGCCAGAGGGTCACTCAAGAGGTACGG	0.763	0.684	-0.557	1.04	-1.21	2	0.737	1.3	1.51	1.28
ATCGAAAGGTCGAGGTTAGTATAGAGAAAGGGAA	3.77	3.57	0.422	2.93	0.526	4.48	3.03	3.6	1.65	2.68
GCATATAGGTAAAACAAGGTGAAAGTCCGATTGT	1.15	2.03	-0.3	0.461	-0.664	1.96	1.32	1.69	0.57	1.14
CGAACTAGGTCATTGTCAGGACAGTGAATAGTAA	3.91	3.08	0.611	1.99	0.0511	4.67	7.44	6.43	4.07	5.88
ATCTCTAGGTAACCAAGTTCAGCGAATGCCGAAC	0.438	0.886	0.803	0.7	0.602	1.4	0.655	1.07	0.316	0.524
CCGACTGGGGCAGAAAGGGTACCATACCATCCGG	-0.642	-0.505	-0.574	-0.581	-1.48	0.209	0.831	0.193	-0.692	0.0495
CATGCAGGGTCAGCTAGGCCAGAGTAGGGACGGC	4.4	2.77	-0.597	2.03	-0.151	4.36	2.66	3.1	0.694	1.84
TGCATGAGGTTATAAGATCAGGGAACGTTGCAAA	1.67	1.59	-0.113	0.956	0.14	2.37	0.778	1.2	0.448	0.789
AGAAAGAGGTTAAGATCAGGGAAACAGAATACAT	2.5	2.43	0.396	2.31	0.766	3.66	2.06	1.89	1.05	1.34
TCTTGTATATCAGCAGGTTAAGAAAGCTGGCCAA	0.775	0.883	0.29	1.03	0.727	0.972	-0.165	1.63	3.19	2.42
CCTTACGGGTCACTCCAGGTTATAGAATCGGAGT	5.18	7.67	1.89	5.43	0.287	4.4	3.31	3.8	1.18	2.56
ATCGAAAGGTCGAATGTGAGTATACCCACCCGAA	4.89	4.01	0.69	3.19	1.37	4.5	2.9	3.02	1.25	1.97
TAGTCTAGGTCAGATCGGGCCAGTATACGCTATA	1.81	1.91	0.186	1.13	1.4	2.38	2.36	2.4	0.965	1.92
GCAGACAGGCGAAACGCAGGTAACTCAGGGTGGC	-0.64	-0.615	-0.761	-1	-1.38	-0.682	0.297	-0.871	-0.326	-0.791
CACACTAGGTCACGAAAGGTCAAAGTCGAATGAC	7.55	8.25	9.12	7.76	3.53	6.67	9.73	8.2	6.53	8.24
TAGCCTGGGTCATGCGGGCCAGTATAGTGTCGGC	3.19	1.79	-0.665	1.03	-0.444	3.4	2.12	2.48	0.16	1.54
TCTAGTTGGTCACGAAGGTCACACACGACGGGTA	2.82	3.04	1.75	3.17	0.769	3.71	3.45	4.6	3.66	4.25
GATACAGGGTCAAGGCCATAGTACGCGTATTGAT	6.45	4.12	0.059	3.75	0.018	5.51	6.08	5.45	2.63	4.43

Sequence	PBM binding z-score [1]	PBM binding z-score [2]	PBM binding z-score [3]	PBM binding z-score [4]	PBM binding z-score [5]	PBM binding z-score [6]	PBM binding z-score [7]	PBM binding z-score [8]	PBM binding z-score [9]	PBM binding z-score [10]
TAGCCTAGGTCATATCGGGCCAGTATACGCTATA	4.12	3.82	0.583	2.59	0.744	3.14	1.53	1.61	0.227	0.981
TAGGCTAGGTCATTCAGGGGCCAGTATAGAAAGC	5.03	3.64	0.726	2.79	1.32	3.63	2.37	2.47	0.608	1.64
TTACCAAGGTGAAAGGCCGTTGATGCACGCCTTG	0.494	0.431	-0.517	0.397	-0.951	2.49	3.77	4.98	2.95	4.9
CGTCAAAGTTCAACTAAGATAACGTAAAGCACGC	6.92	6.3	4.03	4.14	2.68	5	4.94	5.19	2.56	4.27
GCTAGCAGGCCATTTGGGTCACTCAATGACGGGC	0.232	-0.126	-0.618	-0.0783	-0.885	1.34	0.697	0.632	-0.477	-0.0514
CCTACTGGGCCATTCAGTGGTCATTGATCATATG	-0.271	-0.187	-0.281	-0.498	-0.602	0.355	0.304	0.661	-0.571	0.191
ATCTCTAGGTAAAAGTTCAGTGGATCCCGAGGAT	1.06	1.66	1.37	1.03	1.11	4.09	7.94	7.5	7.58	8.5
CCGACTGGGGCAAGTTTACCATAACGCACAGCCA	-0.129	0.0135	0.16	0.0377	-0.603	0.536	0.987	0.774	-0.288	0.451
GCTCGGAGGGCAAGGTCAGAGCTTTGTCCGTAGA	2.16	2.05	-0.485	1.26	-1.03	3	1.23	2	-0.62	0.771
GCTCCTAGGTCAGGTTGGTCAGCTAACGGGTACG	1.88	1.13	0.0623	1.09	0.0222	2.12	0.889	1.34	-0.42	0.479
AATACAGGGTCATCGTTGGCCAGAGTACGCACAG	7.42	6.21	2.13	4.57	1.5	5.96	6.68	5.97	2.51	4.75
TCATATAGGTAAATACTAGGTGAAAGTCCGATCT	1.19	1.08	0.534	0.889	0.276	2.16	2.46	3.26	4.4	3.92
AGAACGAGGGCAAGGAGTTGATAGCACGGGTGGC	0.193	0.0802	-0.479	-0.441	-0.879	1.2	1.25	1.06	-0.111	0.543
ATATGTAGGTTAGCTGGGGTAATTCAGACTAGGC	0.983	0.79	0.216	1.28	0.815	2.91	3.61	3	0.942	2.01
CAGGCTAGGTCAGGGCCAGTATAGGAGGAACGTT	1.56	0.779	-0.274	0.278	-0.895	2.06	1.39	1.07	-0.194	0.297
AGAATGAGGTTAAGATCAGGTAAACAGAATACAT	2.45	4	-0.00313	2.24	-0.136	3.9	2.61	2.31	0.859	1.75
AGAATGAGATTATACGTAGATCAGGGAAGAAAGT	-0.225	-0.715	-0.134	-0.538	-0.345	-0.566	1.09	-0.183	0.419	-0.327
CCGAGTAGGTTATGGGGCATTCATGCAACGGTGA	0.225	0.548	-0.0106	0.797	-0.214	2.26	3.65	4.6	3.02	4.44
CGAACTAGGTCAAGGGCAGTGAATCTCCGCACGC	3.56	2.14	-0.0571	1.21	-0.428	4.64	8.03	6.75	4.74	6.89
AGAATGAGGTTATACGAAGATCAGGGAAGAAAGT	2.26	1.67	-0.199	1.54	-0.139	3.25	1.68	1.8	0.749	1.51
GCGACTGGGCCAAAGCAGGTTACCATAAGGTTGG	-0.0779	-0.533	-0.738	-0.554	-1.58	0.468	0.648	0.456	-0.481	0.0774
GTACCAAGGTTAATAGGTCGTTGATGAGTAGGCG	2.13	1.67	0.289	1.34	-0.213	3.18	3	3.43	1.01	2.5
TCTTGTATATCAAAGGTTAAGAAAGCCGAAGCCT	1.57	2.66	1.24	2.13	0.723	3.79	6	6.59	6.78	7.96
CCAGACATGTGAAAGGTAACTCAGTCTGGTACGC	-0.293	-0.0217	0.0919	0.07	0.186	1.02	1.63	2.44	0.62	2.1
